Compounds with a hit are over-represented: about 10% of the library has one in this group of screens.
G9a inh – qHTS Assay for Inhibitors of Histone Lysine Methyltransferase G9a; Histone-lysine N-methyltransferase EHMT2 (Homo sapiens), Q96KQ7; G9a H3K9 monomethylation, AlphaScreen, 2 h; Potency, µM (highest dose often 102 µM), hits mostly inhibitors; 350,000 tested, 8.8% active; also: nearly all actives have a fitted effect of over 75% in size
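G9a (20 nM) was preincubated 15 min with compound, then reacted 2 h at room temperature with 500 nM biotin-H3K9 peptide and 20 µM SAM. Monomethyl-H3K9 detected by AlphaScreen using anti-H3K9me1 antibody.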
BAZ2B block – qHTS Assay for Inhibitors of BAZ2B | 360,000 tested, 4.4% active | AID 504333, 2011 | Potency, µM (highest dose often 114 µM), most hits filed as inhibitors | AlphaScreen BAZ2B-H3K14Ac peptide displacement | Bromodomain adjacent to zinc finger domain protein 2B (Homo sapiens), Q9UIF8; also: nearly all actives have a fitted effect of over 60% in size
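AlphaScreen displacement of biotin-H3(5-23)K14Ac peptide (50 nM final) from BAZ2B (50 nM final) in PBS pH 7.4, 0.01% Tween-20; complex preformed 30 min RT, then compounds (top 110 uM) 30 min RT, beads 20 min dark.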
GLS inhibitor – qHTS for Inhibitors of Glutaminase (GLS); Glutaminase kidney isoform, mitochondrial (Homo sapiens), O94925; GLS enzymatic activity, qHTS titration; Potency, µM (doses to about 45.5 µM), hits mostly inhibitors; 410,000 tested, 0.21% active; AID 624170, 2012
Target sequence (O94925 whole entry, looked up, canonical isoform): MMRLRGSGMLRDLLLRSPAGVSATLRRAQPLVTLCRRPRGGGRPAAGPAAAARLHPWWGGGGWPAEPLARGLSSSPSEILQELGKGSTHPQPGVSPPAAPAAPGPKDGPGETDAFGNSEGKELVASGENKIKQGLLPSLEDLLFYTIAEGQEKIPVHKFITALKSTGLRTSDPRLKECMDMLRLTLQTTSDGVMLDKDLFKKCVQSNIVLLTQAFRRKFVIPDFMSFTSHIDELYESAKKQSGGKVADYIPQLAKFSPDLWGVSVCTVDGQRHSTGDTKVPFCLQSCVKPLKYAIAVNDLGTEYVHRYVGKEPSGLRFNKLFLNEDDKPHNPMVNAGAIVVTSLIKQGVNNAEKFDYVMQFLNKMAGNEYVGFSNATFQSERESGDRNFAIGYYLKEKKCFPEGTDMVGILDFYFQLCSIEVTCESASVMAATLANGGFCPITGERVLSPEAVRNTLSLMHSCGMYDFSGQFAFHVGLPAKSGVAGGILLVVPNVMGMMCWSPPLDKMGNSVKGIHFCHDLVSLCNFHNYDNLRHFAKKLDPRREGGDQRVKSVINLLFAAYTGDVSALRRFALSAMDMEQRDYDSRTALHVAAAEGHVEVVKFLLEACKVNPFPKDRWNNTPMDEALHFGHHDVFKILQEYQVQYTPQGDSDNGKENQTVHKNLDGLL
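Glutamate formation by hKGA was monitored fluorometrically using coupled glutamate oxidase, HRP and Amplex Red. Substrate was added as 1 mM L-glutamine solution; incubation was 30 min at RT after an initial read.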
HP1b chromo inh – HTS for Inhibitors of HP1-beta Chromodomain Interactions with Methylated Histone Tails | Chromobox protein homolog 1 (Homo sapiens), P83916 | AlphaScreen HP1-beta / biotin-H3K9me3 peptide binding | Potency, µM (top dose mostly 114 µM), usual class: inhibitors | 390,000 tested, 0.56% active | AID 540317, 2011; also: nearly all actives have a fitted effect of over 70% in size
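Compound inhibition of the preformed complex between 50 nM HP1-beta and 50 nM biotinylated H3K9me3 peptide was read by AlphaScreen. Buffer was PBS pH 7.4 with 0.01% Tween-20. Incubations ran 30 min at room temperature, with 10 ug/mL donor/acceptor beads.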
JMJD2A Tudor – qHTS Assay for Inhibitors of JMJD2A-Tudor Domain. Lysine-specific demethylase 4A (Homo sapiens), O75164. AID 504339, 2011. Potency, µM (top dose mostly 114 µM), hits mostly inhibitors. AlphaScreen JMJD2A-Tudor / H3K4me3 peptide binding. 390,000 tested, 4.4% active; also: nearly all actives have a fitted effect of over 50% in size
A number is an active result; i = inactive; ? = inconclusive; nt = no result shown; [ ] = another dose, or the depositor's remark. Calls follow the shape of the dose curve; as a rule, active = well fitted curve in the direction sought with a large enough effect; inconclusive = small, poorly fitted or top-dose-only effect, or another doubt; inactive = no such curve, though single readings can be large; an effect the other way counts as inactive or inconclusive.

SMILES	G9a inh	BAZ2B block	GLS inhibitor	HP1b chromo inh	JMJD2A Tudor
O=C(/C=C/c1ccc(-c2ccc(F)cc2)o1)N1CCCC1	45µM	i	i	i	i
CCCCON1C(=O)c2cccc3cccc(c23)C1=O	i	?	i	i	i
CC(=O)c1c(C)[nH]c(C(=O)OCc2cccc(C)c2)c1C	i	50µM	i	i	i
CCOC(=O)CNC(=O)CSc1nc(-c2ccc(OC)cc2)ns1	18µM	i	i	?	i
COc1cc(CN2CCc3nc(Nc4ccc5c(c4)OCCO5)ncc3C2)cc(OC)c1OC	i[12.7 µM]	?	i	i	?
CC12CC3CC(C)(C1)CC(C(=O)Nc1nn[nH]n1)(C3)C2	35.5µM	?	i	i	20µM
CCN(CCCNC(=O)C1CCN(S(=O)(=O)c2c(C)[nH]c(=O)[nH]c2=O)CC1)c1cccc(C)c1	50.1µM	i	i	i	i
CCCCN1CCc2c([nH]c3ccccc23)C1=O	i[12.7 µM]	i	i	i	i
Cc1ccc(-n2cccc2/C=C2/NC(=O)N(CC(=O)Nc3cccc(C)c3)C2=O)cc1	?	?	i	i	i
COC(=O)c1ccc2c(=O)[nH]c(CSc3nc(-c4ccc(F)cc4)cs3)nc2c1	?	i	i	i	i
CCCC(=O)NC(c1ccco1)c1cc(Cl)c2cccnc2c1O (centres undefined)	i	50µM	i	i	i
Cc1cc(C)c2cc(CN(CCO)Cc3nnnn3Cc3ccccc3)c(=O)[nH]c2c1	39.8µM	i	i	i	i
O=[N+]([O-])c1cc2c(c(CSc3nnnn3-c3ccc(O)cc3)c1)OCOC2	i	i	?	i	i
CCN1C(=O)c2cccc3cccc1c23	i[12.7 µM]	i	i	i	32µM
Cc1noc(C)c1C(=O)N1CCC[C@@]2(CCN(Cc3cc(C(F)(F)F)cc(C(F)(F)F)c3)C2)C1	i[12.7 µM]	nt	nt	nt	nt
CCOc1cc(C2CC(=O)Nc3c2c(=O)nc(SCc2cccc(Cl)c2)n3C)ccc1O (centres undefined)	i	?	i	i	i
CCCCCCNC(=O)c1c(O)c2cccc3c2n(c1=O)CCC3	i[2.33 µM]	i	i	i	i
Cc1cc(CC(=O)O)c2oc(-c3ccoc3)cc(=O)c2c1	nt	nt	?	i	89µM
CC(=O)N1CCc2cc(CNS(=O)(=O)c3ccc(Cl)s3)ccc21	i	i	i	i	i
N#CC(C#N)=c1ccc2c(c1)NC1(CCCCC1)N=2	11µM	13µM	i	32µM	22µM
CCOC(=O)C1=C(C)NC(=O)NC1c1ccco1 (centres undefined)	i[12.7 µM]	79µM	i	i	?
Oc1ccc2ccccc2c1/C=N/n1cnnc1	32µM	i	nt	i	i
N#Cc1ccc2c(c1)C[C@]1(c3ccsc3)Oc3c(c(=O)oc4ccccc34)C2O1	i[2.33 µM]	13µM	nt	nt	nt
C/C(=N\NC(=O)c1cccc(Br)c1)c1ccccn1	i	3.5µM	i	i	22µM
COc1ccc(NC(=O)c2ccccn2)cc1OC	?	i	i	i	i
SMILES	G9a inh	BAZ2B block	GLS inhibitor	HP1b chromo inh	JMJD2A Tudor
O=C(/C=C/c1ccc(Br)o1)OCc1nc2ccsc2c(=O)[nH]1	i[0.501 µM]	39.8µM	?	i	39.8µM
CCCCN(CCCC)CCNC(=O)Cn1nc(CC)n2c(cc3sc(C)cc32)c1=O	i	i	i	i	i
Cc1nn(-c2ccccc2)c2c1cc1c(=O)n(C)c(=O)nc-1n2-c1ccccc1F	31.6µM	i	i	i	i
COc1cc(Cl)c(C)cc1NC(=O)CSc1cc(=O)n(C)c2cc(Cl)ccc12	i	nt	i	i	i
Cc1ccc(N2C(=O)[C@@H]3[C@H](C2=O)[C@H]2C=CC=NN2[C@@H]3C(=O)Nc2ccccc2)cc1	7.1µM	i	i	i	i
Nc1ccc(N2CCCC2)c(S(=O)(=O)Nc2cccc(C(F)(F)F)c2)c1	nt	nt	?	?	44.7µM
CCOC(=O)c1ccc(CC(=O)c2ccc(O)cc2O)o1	22.4µM	i	i	i	i
COc1ccccc1CCNC(=O)C(=O)NCC(c1ccco1)S(=O)(=O)c1ccc(F)cc1 (centres undefined)	i	i	i	i	i
CCN(CC)S(=O)(=O)c1ccc(C(=O)OCC(=O)NCc2ccco2)cc1	?	50µM	i	i	?
O=S1(=O)C2CC3C=CC2(O3)C(O)C(Cc2ccccc2)N1Cc1cccc(C(F)(F)F)c1 (centres undefined)	nt	nt	nt	i	i
CN1CC=C2C(C#N)=C(N)C(C#N)(C#N)C(c3ccsc3)C2C1 (centres undefined)	nt	i	i	i	i[11.4 µM]
O=C(c1ccc(NS(=O)(=O)c2ccc(Cl)cc2)cc1)N1CCOCC1	i	i	i	i	i
CCCCN(C)c1c(C)nc2ccc(C(=O)Nc3ccc(OC)c(OC)c3)cn12	nt	nt	i	nt	nt
CCOc1cccc(NC(=O)c2sc3nc(-c4ccc(F)cc4)ccc3c2N)c1	i	i	i	i	i
C=CCN(CC=C)CC(=O)Nc1ccc(S(N)(=O)=O)cc1	0.708µM	i	i	i	i
Cc1ccc(N/N=C(\Cc2nc3ccccc3[nH]2)c2ccccc2)cc1	7.1µM	?	i	?	?
COc1ccc(CNCCCC(=O)Nc2c(Cl)ccc(C)c2Cl)cc1OC	3.2µM	56µM	i	79µM	0.79µM
CCOC(=O)[C@]12CCCC=C1N(Cc1cccc3ccccc13)C(=O)[C@H](CC(=O)NCCCCc1ccccc1)C2	nt	nt	i	nt	nt
COc1ccc(NC(=O)C2CSC(C)(C)N2C=O)cc1 (centres undefined)	i	i	i	i	i
Cc1ccc(C)c(CSC2=NCCN2S(=O)(=O)c2ccccc2)c1	nt	i	i	i	i
CC(=O)Nc1nnc(SCC(=O)Nc2nc(C)cs2)s1	i	i	i	i	i
COC(=O)/C=C/c1ccc2c(c1)OCO2	i	i	i	i	i
O=C(Cc1ccccc1)Nc1nc(=O)c2ccccc2s1	25µM	i	i	i	i[11.4 µM]
Cc1ccc(/C=C/C(=O)Nc2ccc(N(C)C)cc2)o1	4µM	35µM	i	?	50µM
COc1ccc(/C=N/N=C2/NC(=O)C(CC(=O)O)S2)cc1OCc1ccc(Cl)cc1 (centres undefined)	i	?	i	i	?
Cc1ccc(C(=O)OCC2OC3OC(C)(C)OC3C2O)cc1 (centres undefined)	i	i	i	i	i

Bioassay records (PubChem BioAssay)
